# Reference: publication PMC7862700, “An all-to-all approach to the identification of sequence-specific readers for epigenetic DNA modifications on cytosine”
# Columns and labels:
# Assay in all cases: DAPPL (digital affinity profiling via proximity ligation, sequencing); 10 mM Tris-HCl pH 7.5, 50 mM NaCl, 1 mM DTT, 4% glycerol, room temperature, 30 min; GST-TFs on glutathione beads, 16-mer random dsDNA library, 0.1% formaldehyde crosslink after washing; high values mean tight binding
# FEV = target: T1, FEV (Homo sapiens, UniProt Q99581 1-238); conditions: protein: recombinant; tags: N-terminal GST; dsDNA, one strand shown
# T1 sequence: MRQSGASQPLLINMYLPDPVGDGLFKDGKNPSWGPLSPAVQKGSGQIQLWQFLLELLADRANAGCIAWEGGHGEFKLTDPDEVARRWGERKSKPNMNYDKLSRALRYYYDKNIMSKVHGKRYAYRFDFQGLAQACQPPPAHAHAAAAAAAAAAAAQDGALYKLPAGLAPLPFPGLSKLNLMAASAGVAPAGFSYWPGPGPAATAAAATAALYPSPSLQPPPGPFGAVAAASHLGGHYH
# Summary of the method: (§1)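 Yeast served to express human transcription factors as GST fusions, which were then captured on glutathione beads and labelled with DNA barcodes. Pooled with a tag-only sample, they were incubated with 200 nmole of a 16-mer random double-stranded DNA library for 30 min at room temperature in Tris/NaCl/DTT/glycerol buffer, washed, crosslinked with 0.1% formaldehyde, ligated by proximity, amplified by PCR and sequenced. Dividing each hexamer's read frequency for a factor by its frequency for the tag-only sample gives the binding signal.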
# ETV5 = ETV5 (Homo sapiens, UniProt P41161 1-510); conditions: protein: recombinant; tags: N-terminal GST; dsDNA, one strand shown
# Chain of ETV5 (P41161 whole entry): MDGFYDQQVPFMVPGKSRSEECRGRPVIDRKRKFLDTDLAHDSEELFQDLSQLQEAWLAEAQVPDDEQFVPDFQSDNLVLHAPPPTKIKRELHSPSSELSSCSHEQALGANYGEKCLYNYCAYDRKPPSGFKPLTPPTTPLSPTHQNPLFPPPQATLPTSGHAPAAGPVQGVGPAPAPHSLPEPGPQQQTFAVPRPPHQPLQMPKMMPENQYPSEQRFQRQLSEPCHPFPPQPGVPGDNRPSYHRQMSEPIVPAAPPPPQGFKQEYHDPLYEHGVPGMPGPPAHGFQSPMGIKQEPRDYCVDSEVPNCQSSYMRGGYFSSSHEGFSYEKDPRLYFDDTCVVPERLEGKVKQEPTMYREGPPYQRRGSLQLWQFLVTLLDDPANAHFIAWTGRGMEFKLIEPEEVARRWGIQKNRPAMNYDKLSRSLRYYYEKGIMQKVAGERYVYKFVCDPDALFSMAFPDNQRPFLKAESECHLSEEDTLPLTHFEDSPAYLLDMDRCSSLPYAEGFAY
# Summary of the method: as §1
# HSF1 = HSF1 (Homo sapiens, UniProt Q00613 1-529); conditions: protein: recombinant; tags: N-terminal GST; chain copies: 3; dsDNA, one strand shown
# Chain of HSF1 (Q00613 whole entry): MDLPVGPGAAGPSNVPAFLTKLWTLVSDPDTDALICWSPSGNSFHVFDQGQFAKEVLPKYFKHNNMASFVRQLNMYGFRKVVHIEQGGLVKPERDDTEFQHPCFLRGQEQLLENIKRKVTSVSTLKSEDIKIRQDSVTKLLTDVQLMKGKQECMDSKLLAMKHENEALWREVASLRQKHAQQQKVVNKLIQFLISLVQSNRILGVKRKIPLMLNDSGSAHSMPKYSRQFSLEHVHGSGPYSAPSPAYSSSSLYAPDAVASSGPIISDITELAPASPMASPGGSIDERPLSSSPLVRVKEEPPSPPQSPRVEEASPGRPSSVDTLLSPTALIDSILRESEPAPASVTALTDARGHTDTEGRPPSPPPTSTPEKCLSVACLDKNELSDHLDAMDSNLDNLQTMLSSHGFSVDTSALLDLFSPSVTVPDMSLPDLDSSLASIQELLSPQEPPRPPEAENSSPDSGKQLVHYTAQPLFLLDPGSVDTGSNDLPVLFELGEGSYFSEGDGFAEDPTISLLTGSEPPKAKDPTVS
# Summary of the method: as §1
# SPIC = target: T2, SPIC (Homo sapiens, UniProt Q8N5J4 1-248); conditions: protein: recombinant; tags: N-terminal GST; dsDNA, one strand shown
# T2 sequence: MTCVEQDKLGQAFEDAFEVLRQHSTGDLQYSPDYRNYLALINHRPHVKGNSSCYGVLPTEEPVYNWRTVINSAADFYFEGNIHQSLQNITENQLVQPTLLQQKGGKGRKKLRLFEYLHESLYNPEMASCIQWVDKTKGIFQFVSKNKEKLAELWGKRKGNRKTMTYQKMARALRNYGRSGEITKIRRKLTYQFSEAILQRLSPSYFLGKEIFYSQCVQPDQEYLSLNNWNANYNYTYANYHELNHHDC
# Summary of the method: as §1
# ELF4 = ELF4 (Homo sapiens, UniProt Q99607 1-663); conditions: protein: recombinant; tags: N-terminal GST; dsDNA, one strand shown
# Chain of ELF4 (Q99607 whole entry): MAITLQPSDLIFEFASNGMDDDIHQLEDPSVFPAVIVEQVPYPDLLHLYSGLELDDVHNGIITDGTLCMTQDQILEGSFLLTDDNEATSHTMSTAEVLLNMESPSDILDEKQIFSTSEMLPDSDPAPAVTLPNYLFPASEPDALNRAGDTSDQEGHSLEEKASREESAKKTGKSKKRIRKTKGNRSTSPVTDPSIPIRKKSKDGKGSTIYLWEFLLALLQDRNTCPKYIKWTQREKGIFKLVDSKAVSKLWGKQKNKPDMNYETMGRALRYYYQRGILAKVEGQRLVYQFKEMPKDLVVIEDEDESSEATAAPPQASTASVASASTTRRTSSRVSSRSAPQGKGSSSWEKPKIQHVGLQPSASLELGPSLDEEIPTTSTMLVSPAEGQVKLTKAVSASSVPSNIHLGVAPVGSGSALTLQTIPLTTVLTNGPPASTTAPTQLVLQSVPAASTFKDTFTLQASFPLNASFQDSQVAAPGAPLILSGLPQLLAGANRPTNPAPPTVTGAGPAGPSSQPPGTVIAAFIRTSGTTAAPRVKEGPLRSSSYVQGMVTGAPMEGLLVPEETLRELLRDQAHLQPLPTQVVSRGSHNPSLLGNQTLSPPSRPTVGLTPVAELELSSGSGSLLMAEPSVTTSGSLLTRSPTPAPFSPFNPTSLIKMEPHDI
# Summary of the method: as §1
# ELK4 = target: T3, ELK4 (Homo sapiens, UniProt P28324-2 1-405); conditions: protein: recombinant; tags: N-terminal GST; dsDNA, one strand shown
# T3 sequence: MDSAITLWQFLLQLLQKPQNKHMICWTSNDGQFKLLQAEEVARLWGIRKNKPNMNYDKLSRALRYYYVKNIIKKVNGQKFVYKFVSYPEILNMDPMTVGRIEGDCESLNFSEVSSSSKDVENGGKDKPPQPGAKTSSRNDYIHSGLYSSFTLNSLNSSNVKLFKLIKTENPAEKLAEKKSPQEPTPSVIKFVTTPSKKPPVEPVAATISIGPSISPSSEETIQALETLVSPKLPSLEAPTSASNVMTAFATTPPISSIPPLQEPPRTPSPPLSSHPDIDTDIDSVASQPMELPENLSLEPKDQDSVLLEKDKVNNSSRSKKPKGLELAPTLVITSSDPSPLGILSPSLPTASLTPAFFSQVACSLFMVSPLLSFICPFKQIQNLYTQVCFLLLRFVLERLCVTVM
# Summary of the method: as §1
# ETV2 = target: T4, ETV2 (Homo sapiens, UniProt O00321 1-342); conditions: protein: recombinant; tags: N-terminal GST; dsDNA, one strand shown
# T4 sequence: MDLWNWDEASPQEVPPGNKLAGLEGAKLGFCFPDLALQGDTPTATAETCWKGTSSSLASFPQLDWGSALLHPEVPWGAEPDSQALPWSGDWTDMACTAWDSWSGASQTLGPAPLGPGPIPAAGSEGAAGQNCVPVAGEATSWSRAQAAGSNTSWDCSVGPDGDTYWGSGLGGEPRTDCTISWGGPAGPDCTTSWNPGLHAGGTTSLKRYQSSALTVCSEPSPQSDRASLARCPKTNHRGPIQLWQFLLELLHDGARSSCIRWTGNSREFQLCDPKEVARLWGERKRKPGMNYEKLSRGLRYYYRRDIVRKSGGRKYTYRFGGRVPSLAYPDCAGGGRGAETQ
# Summary of the method: as §1
# ELF3 = target: T5, ELF3 (Homo sapiens, UniProt P78545 1-371); conditions: protein: recombinant; tags: N-terminal GST; dsDNA, one strand shown
# T5 sequence: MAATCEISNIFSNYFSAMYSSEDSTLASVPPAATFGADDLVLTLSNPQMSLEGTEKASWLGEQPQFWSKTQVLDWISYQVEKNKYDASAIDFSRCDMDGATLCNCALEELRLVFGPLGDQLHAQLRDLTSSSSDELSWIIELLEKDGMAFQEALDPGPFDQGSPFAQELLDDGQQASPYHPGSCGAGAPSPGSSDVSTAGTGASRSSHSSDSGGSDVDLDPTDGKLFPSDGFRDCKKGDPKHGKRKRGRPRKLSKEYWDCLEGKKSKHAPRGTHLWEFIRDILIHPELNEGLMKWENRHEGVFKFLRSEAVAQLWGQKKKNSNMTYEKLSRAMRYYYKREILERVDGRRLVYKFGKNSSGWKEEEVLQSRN
# Summary of the method: as §1
sequence,measurement,setting,value
CACTCC,binding signal,FEV,"1.28 fold enrichment (6-mer frequency, TF over GST control)"
same,binding signal,ETV5,"1.27 fold enrichment (6-mer frequency, TF over GST control)"
same,binding signal,HSF1,"1.05 fold enrichment (6-mer frequency, TF over GST control)"
same,binding signal,SPIC,"1.28 fold enrichment (6-mer frequency, TF over GST control)"
same,binding signal,ELF4,"1.34 fold enrichment (6-mer frequency, TF over GST control)"
same,binding signal,ELK4,"1.35 fold enrichment (6-mer frequency, TF over GST control)"
same,binding signal,ETV2,"1.17 fold enrichment (6-mer frequency, TF over GST control)"
same,binding signal,ELF3,"1.23 fold enrichment (6-mer frequency, TF over GST control)"
